Holding throughout (type): functional
Experiment [1] has as its target Solute carrier family 2, facilitated glucose transporter member 1 (Homo sapiens) (UniProt P11166). Kind of experiment: ST_JUDE_LEISH: Cytotoxicity at 2uM final concentration against transgenic Leishmania Mexicana promastigotes LmGLUT1 that are glucose transport deficient and complemented with the human glucose transporter GLUT1. Activity is measured by DNA content using SYBR green in vitro.

In experiment [2] the target is Hexose transporter 1 (Plasmodium falciparum) (UniProt O97467). Description: ST_JUDE_LEISH: Cytotoxicity at 2uM final concentration against transgenic Leishmania Mexicana promastigotes LmPfHT that are glucose transport deficient and complemented with the Plasmodium falciparum hexose transporter. Activity is measured by DNA content using SYBR green in vitro.
Experiment [3] deals with Glucose transporter (Leishmania mexicana) (UniProt O61059). Kind of experiment: ST_JUDE_LEISH: Cytotoxicity at 2uM final concentration against transgenic Leishmania Mexicana promastigotes LmGT2 that are glucose transport deficient and complemented with the L. Mexicana glucose transporter 2. Activity is measured by DNA content using SYBR green in vitro.

Sequence of Solute carrier family 2, facilitated glucose transporter member 1 (Homo sapiens) (P11166 whole entry): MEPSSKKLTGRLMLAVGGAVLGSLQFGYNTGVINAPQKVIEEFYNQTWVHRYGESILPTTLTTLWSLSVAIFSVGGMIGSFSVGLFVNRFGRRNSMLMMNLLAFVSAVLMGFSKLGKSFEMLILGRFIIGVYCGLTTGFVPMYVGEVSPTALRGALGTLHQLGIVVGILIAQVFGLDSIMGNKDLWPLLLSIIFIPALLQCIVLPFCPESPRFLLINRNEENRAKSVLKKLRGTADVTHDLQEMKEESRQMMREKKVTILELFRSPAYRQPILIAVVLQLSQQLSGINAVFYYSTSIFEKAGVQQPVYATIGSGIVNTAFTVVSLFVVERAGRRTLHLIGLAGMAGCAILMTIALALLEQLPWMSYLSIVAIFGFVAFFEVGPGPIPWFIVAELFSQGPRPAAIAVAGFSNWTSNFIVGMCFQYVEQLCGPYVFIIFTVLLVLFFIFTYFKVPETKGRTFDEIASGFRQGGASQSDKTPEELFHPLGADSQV

Usually inhibition stands for the relative decrease from the control value, in per cent. Consider `CCCOc1cc(NC(=O)Nc2ccnc3ccccc23)cc(OCCC)c1`, for which the inhibition in experiment [1] was -2.56%; in experiment [2], 3%; in experiment [3], 3.42%.

As for `COC(=O)c1cc(NC(=O)Nc2ccc(Cn3ncc(N4CCCNCC4)c(Cl)c3=O)cc2)cc(C(=O)OC)c1`, the inhibition in experiment [1] stood at 0.7%; in experiment [2] it was 1.45%; in experiment [3], 1.92%.

Consider `O=C(NCCc1ccccc1)N(Cc1cccc(-c2ccc(CNCc3ccc4c(c3)OCO4)cc2)c1)C1CCN(Cc2ccccc2)CC1`, for which the inhibition in experiment [1] worked out at 1.17%; in experiment [2], 2.76%; in experiment [3], 1.29%.

Consider `N#Cc1ccc(CNCCCCCCCNCc2ccc(-c3ccccc3)cc2)cc1`, for which the figures for the inhibition in experiment [1], in experiment [2] and in experiment [3] were 4.19%, 5.01% and 5.28%, respectively.

As to `Cc1cc(Nc2ncc(Cl)c(Nc3ccccc3C(N)=O)n2)n[nH]1`, the inhibition was -1.31% in experiment [1], 2.51% in experiment [2] and 3.02% in experiment [3].

As for `c1cnc2ccc(NCc3ccc(-c4ccc(CNC5CCCC5)cc4)cc3)cc2c1`, the values for the inhibition in experiment [1], in experiment [2] and in experiment [3] were 0.93%, 0.1% and -6.73%, respectively.

For the molecule `CC1CCN(CC[C@H]2CCCN2S(=O)(=O)c2cccc(NC(=O)c3ccc(-c4ccc(Cl)cc4)o3)c2)CC1`, the inhibition in experiment [1] is -0.33%; in experiment [2], 1.69%; in experiment [3], -0.14%.

`NC(=O)c1cccc(CN2Cc3ccccc3OC3(CCN(Cc4c[nH]c5cnccc45)CC3)C2)c1`: the inhibition in experiment [1] was 0.63%; in experiment [2], 1.28%; in experiment [3], 0.09%.

Consider `CN(C)CCCNCc1ccc(-c2ccc(C(F)(F)F)cc2)cc1`, for which the inhibition in experiment [1] is 5.63%; in experiment [2], 4.5%; in experiment [3] it was 4.81%.

For `Cc1cccc2nc(-c3ccc(-c4ccc(NC(=O)Nc5ccsc5)cc4)s3)[nH]c12`, the inhibition in experiment [1] turned out to be 5.12%; in experiment [2] it was 5.23%; in experiment [3], 4.39%.

Turning to `O=C(c1ccc(Cl)cc1)N1CCOC(CCN2CCC(c3ccccc3)CC2)(c2ccc(Cl)c(Cl)c2)C1` (configuration not stated), the inhibition in experiment [1] is 0.85%; in experiment [2] it was -0.89%; in experiment [3], -0.89%.

Turning to `CCc1ccccc1N1CCN(CCCCNC(=O)c2ccc(NC(=O)c3ccc(Cl)cc3)cc2)CC1`, the inhibition in experiment [1] came out at 2.51%; in experiment [2], 2.19%; in experiment [3], 0.44%.

For `O=C(NC1CC1)c1cnc(N2CCN(Cc3ccc(Cl)cc3)CC2)c(Cl)c1`, the results for the inhibition in experiment [1], in experiment [2] and in experiment [3] were 5.43%, 1.16% and -5.97%, respectively.

In the case of `COc1cc2ncnc(Nc3ccc(OCc4ccccc4Br)c(Cl)c3)c2cc1OC`, the inhibition in experiment [1] is -3.06%; in experiment [2], 1.28%; in experiment [3] it was 6.38%.

For the molecule `O=c1cc(NCCCNC2CCc3ccc(Cl)cc32)[nH]c2ccccc12` (configuration not stated), the inhibition in experiment [1] was -2.61%; in experiment [2], -0.73%; in experiment [3] it was 1.83%.

`Clc1cc(Nc2ncnc3sc(C#C[C@H]4CCCN4)cc23)ccc1OCc1cccnc1Cl`: the inhibition in experiment [1] is 3.83%; in experiment [2] it was 4.71%; in experiment [3] it was 3.35%.

With `Cc1nc2nc(N)nc(N)c2c(C)c1Cc1ccc([N+](=O)[O-])cc1`, the inhibition is 5.73% in experiment [1], 3.25% in experiment [2] and -0.24% in experiment [3].

On to `COc1ccc(CNCc2ccc(F)cc2)cc1-c1ccc(S(=O)(=O)NCCN2CCCC2)s1`, for which the inhibition in experiment [1] is 2.3%; in experiment [2] it was 3.11%; in experiment [3] it was 5.96%.

Take `O=C(/C=C/c1ccc(Cl)c(Cl)c1)NC1CCC(CN2CCC(c3nc4cccnc4[nH]3)CC2)CC1` (configuration not stated): the figures for the inhibition in experiment [1], in experiment [2] and in experiment [3] were 1.77%, 2.5% and -2.89%, respectively.

Consider `Cn1cncc1-c1cc2c(Nc3ccc(OCc4ccccc4)cc3)ncnc2cn1`, for which the inhibition in experiment [1] came out at 4.63%; in experiment [2] it was 5.99%; in experiment [3], 1.66%.

On to `CCOc1ccc(C(=O)Nc2ccc(-c3nc4ccccc4[nH]3)cc2)cc1[N+](=O)[O-]`, for which the inhibition amounted to 1.79% in experiment [1], 2.52% in experiment [2] and 1.46% in experiment [3].

For `Oc1ccc(CCNCCCCNCCc2ccc(Cl)cc2)cc1O`, the inhibition in experiment [1] was -1.52%; in experiment [2], 1.57%; in experiment [3], -2.55%.

As to `COc1ccc(NS(=O)(=O)c2cccc(C(=O)Nc3ccc(C(F)(F)F)cc3)c2)cc1N1CCN(CC(C)C)CC1`, the inhibition stood at 7.82% in experiment [1], 4.29% in experiment [2] and 6.21% in experiment [3].

In the case of `COc1ccc(-c2cc(C(=O)Nc3ccc(CCCN(C)Cc4ccc(OC)c(OC)c4)cc3)c3ccccc3n2)cc1`, the inhibition in experiment [1] stood at 13.6%; in experiment [2], 2.41%; in experiment [3], 1.44%.

Consider `Cc1ccccc1C1CCN(C2CCC(NC(=O)c3cc(-c4ccccc4)oc3C)CC2)CC1` (configuration not stated), for which the results for the inhibition in experiment [1], in experiment [2] and in experiment [3] were -1.06%, 0.71% and -1.44%, respectively.

Turning to `Cc1nn(CC(C)C)c2sc(C(=O)Nc3nc(-c4ccccn4)cs3)cc12`, the inhibition in experiment [1] was 3.49%; in experiment [2] it was 3.41%; in experiment [3] it was 2.33%.

Take `Clc1ccc(Cl)c2[nH]c(CNCCCNc3nc4ccccc4[nH]3)cc12`: the inhibition was determined as 0.92% in experiment [1], 2.67% in experiment [2] and 1.29% in experiment [3].

For the molecule `Cc1cc(NCCc2ccccc2)nc(NC(=N)Nc2cccc([N+](=O)[O-])c2)n1`, the values for the inhibition in experiment [1], in experiment [2] and in experiment [3] were 11.1%, 10.5% and 5.24%, respectively.

`CCc1ccc(CN2CCC(CNC(=O)c3cc(-c4ccccc4F)cs3)C2)cc1` (configuration not stated): the inhibition was 1.55% in experiment [1], -3.47% in experiment [2] and 1.83% in experiment [3].

Regarding `O=C(/C=C/c1ccc(Cl)c(Cl)c1)NC1CCC(CN2CCC(c3nc4ccccc4s3)CC2)CC1` (configuration not stated), the inhibition was 0.92% in experiment [1], 5.64% in experiment [2] and -1.65% in experiment [3].

For the molecule `CCc1c[nH]c2c(N3CCCS3(=O)=O)cc(C(=O)N[C@@H](Cc3ccccc3)[C@H](O)CNC3CCCCC3)cc12`, the figures for the inhibition in experiment [1], in experiment [2] and in experiment [3] were -0.09%, 2.13% and 3.39%, respectively.

Regarding `CCNC(=O)Nc1ccc(N(C)c2ccnc(Nc3ccc(CS(C)(=O)=O)cc3)n2)cc1`, the inhibition was found to be 13.5% in experiment [1], 12.2% in experiment [2] and 9.58% in experiment [3].

For the molecule `O=c1cc(NCCCNCc2cccc(OC(F)(F)C(F)F)c2)[nH]c2ccccc12`, the inhibition in experiment [1] stood at 6.11%; in experiment [2], 7.27%; in experiment [3], 5.78%.

Consider `Cc1noc(-c2ccccc2)c1NC(=O)NC1CCN(CCCCCNC(=O)/C=C/c2ccc(Cl)c(Cl)c2)CC1`, for which the inhibition in experiment [1] amounted to 4.35%; in experiment [2] it was 5.32%; in experiment [3], 3.4%.

For `CC(C)c1nc(N2CCN(C(=S)NCc3ccccc3)CC2)c(C#N)c2c1COC(C)(C)C2`, the inhibition was -0.1% in experiment [1], 0.47% in experiment [2] and 0.22% in experiment [3].

For the molecule `FC(F)(F)c1cnc(Sc2nnc(-c3ccco3)o2)c(Cl)c1`, the inhibition was 17.1% in experiment [1], 12.9% in experiment [2] and 11.8% in experiment [3].

For the molecule `O=C(Nc1ccc(CCNC2=NCCN2)cc1)Nc1ccc(CCNC2=NCCN2)cc1`, the inhibition in experiment [1] is 3.77%; in experiment [2] it was 3.97%; in experiment [3], 3.62%.

In the case of `Cc1cccc2nc(-c3cccc(-c4cccc(CNCc5ccccc5)c4)c3)[nH]c12`, the results for the inhibition in experiment [1], in experiment [2] and in experiment [3] were 1.86%, 0.34% and 0.66%, respectively.

In the case of `Cc1cccc(C(=O)N2CCN(Cc3cccc(NC(=O)c4cccs4)c3)CC2)c1`, the inhibition in experiment [1] was 7.96%; in experiment [2], 9.38%; in experiment [3], 7.07%.

In the case of `Nc1ncc(-c2ccc(NC(=O)Nc3cc(C(F)(F)F)ccc3F)cc2)c(N)n1`, the inhibition in experiment [1] is -0.9%; in experiment [2], 0.23%; in experiment [3], 0.6%.

`COc1ccc2nccc([C@@H](O)CN3CCC(NC(=O)c4cc5ccccc5[nH]4)CC3)c2c1`: the inhibition in experiment [1] was 36%; in experiment [2] it was 55.7%; in experiment [3] it was 38.7%.

Regarding `O=C(N[C@H]1CCN(CCc2ccc(O[C@H]3CCNC3)c(Br)c2)C1)c1ccc(Cl)c(Cl)c1`, the figures for the inhibition in experiment [1], in experiment [2] and in experiment [3] were 0.91%, 3% and 1.43%, respectively.

Consider `O=C(Nc1cccc(-c2cccc(-c3nc4cc(F)ccc4[nH]3)c2)c1)c1c[nH]cn1`, for which the figures for the inhibition in experiment [1], in experiment [2] and in experiment [3] were -0.8%, -0.5% and -1.75%, respectively.

With `COc1ccc(C2CCN(C#N)C2)cc1OC1CCCC1` (configuration not stated), the figures for the inhibition in experiment [1], in experiment [2] and in experiment [3] were 17%, 17.2% and 11.1%, respectively.

For `O=c1cc(NCCCNCc2cccc3c2OC(F)(F)O3)[nH]c2ccccc12`, the inhibition in experiment [1] was found to be 2.3%; in experiment [2], 1.38%; in experiment [3], 1.85%.

For `COc1ccc(Nc2ncc3c(-c4cccc(NC(=O)Cc5cccnc5)c4)c[nH]c3n2)cc1OC`, the inhibition in experiment [1] was -2.6%; in experiment [2], -0.55%; in experiment [3], -1.58%.

As to `OC(CN1c2ccccc2Sc2ccccc21)CN(C1CCCCC1)C1CCCCC1` (configuration not stated), the inhibition in experiment [1] was 6.08%; in experiment [2], 6.38%; in experiment [3], 3.8%.

Take `CCC(CC)(CCC#N)CN(C[C@@H](O)[C@H](Cc1ccccc1)NC(=O)OC(C)(C)C)S(=O)(=O)c1ccc(OC)cc1`: the inhibition in experiment [1] is -0.65%; in experiment [2] it was 0.74%; in experiment [3], 0.65%.

On to `CCCCN(CCCC)Cc1cc2ccccc2cc1O`, for which the inhibition was 3.46% in experiment [1], 4.13% in experiment [2] and -0.3% in experiment [3].

The record behind these values is ChEMBL document CHEMBL3433997, “St. Jude Leishmania screening dataset” (2016).
